Among all 320,000 compounds or so, about 2,100 (0.66%) were called active. Not shown: some 53% with an inconclusive outcome. Calls come from the whole dose curve; as a rule, active = well fitted inhibition curve with a large enough effect in the signal ratio, with a control signal flat (not every such curve was filed as active); inconclusive = small, poorly fitted or top-dose-only effect, or effect the other way, or a change in a side signal; inactive = flat fitted curve, though single readings scatter; the % refers to the signal ratio. This excerpt belongs to a sample that is enriched for actives.
experiment: qHTS Assay for Lipid Storage Modulators in Drosophila S3 Cells; details: BODIPY lipid droplet fluorescence, 18-24 h, cells fed with added oleic acid; cell number change: measured here: cell count max response; series mostly up to 46.1 µM; lipid storage change, negative = inhibition: at the top concentration;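 for cell number change: cells counted by Cell Tracker Red CMTPX staining in the red channel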; for lipid storage change, negative = inhibition: % is set by controls: 0 for no effect and ±100 for the full control effect
Source text: NIH Molecular Libraries Probe Production Centers Network [MLPCN] NIH Chemical Genomics Center [NCGC] MLPCN Grant: 1 R03 MH085686-01 Assay Submitter (PI): Beller, Mathias; Max-Planck-Institut fur Biophysikalische Chemie NCGC Assay Overview: Storing lipids as a reservoir for energy or the anabolism of elementary metabolites is a common feature of probably all cells and is conserved from bacteria to humans. The universal cellular lipid storage organelle is the so-called lipid storage droplet (LD). Although ubiquitous, LDs share a simple structure composed of a hydrophobic core that harbors the storage lipids, which is shielded by a droplet-specific phospholipid monolayer to which proteins are attached. The current model of LD biogenesis involves an incorporation of the lipid core into the membrane leaflets of the endoplasmic reticulum (ER) followed by a subsequent budding-like maturation of a LD, which ultimately pinches off. Once released, LD volume can increase by localized lipogenesis or fusion of existing droplet. Storage lipids are re-mobilized enzymatically by lipase activity. Lipase regulation in the adipocyte is heavily studied and involves multiple components including catecholamine signaling, the LD-associated proteins Perilipin and comparative gene identification (CGI-58) and at least two lipases named hormone sensitive lipase (HSL) and adipocyte triglyceride lipase (ATGL). LD regulation outside of the adipocyte is poorly understood and only few components are known. However, there is an urgent need to learn more about ectopic fat depots as mislocalized storage of lipids, for example in the liver or muscle, is an eminent health problem associated with insulin resistance or the metabolic syndrome. We developed a laser-scanning cytometer assay to enable 1,536-well screening and combined the results of the small molecules screen with an RNAi database based on lipid storage.
Triacsin C (Sigma-Aldrich T-4540), an inhibitor of long-chain fatty acyl CoA synthetase that blocks synthesis of triglycerides, was used as a positive control for lipid under-storage. A total of 23 nL of compound solution of different concentrations were transferred to the assay plates using a Kalypsys pin tool equipped with a 1,536-pin array containing 10-nL slotted pins (FP1S10, 0.457-mm diameter, 50.8 mm long; V&P Scientific). One microliter of oleic acid (400 uM) was added, and the plate was lidded with stainless steel rubber gasket lined lids containing pinholes. […] Fluorescence was detected by excitation of the fluorophores with a 488-nm laser on an Acumen Explorer (TTP Lab Tech). The total intensity in channel 2 (500-530 nm) reflected lipid droplet accumulation. Cells were detected using channel 3 (575-640 nm) with 5-um width and 100-um depth filters. The ratio of the number of objects in PMT channel 2 over the number of objects in PMT channel 3 was also calculated. Percent activity was computed relative to an internal control (100% inhibited lipid droplet deposition due to the presence of 20 uM Triacsin C), which was added to 32 wells/plate.
Potency is the fitted concentration of half-maximal effect.

SMILES | Potency | cell number change | lipid storage change, negative = inhibition | outcome
Cc1ccc(S(=O)(=O)N2CCCCCC2)cc1[N+](=O)[O-] |  | -8.44% | -26% (inactive) | 
CC(=O)Nc1ccc(S(=O)(=O)Nc2nc3ccccc3s2)cc1 | 23.1 µM (active) | -10.9% |  | 
CCC(C(=O)OCC(=O)N1C(C)CCCC1C)c1ccccc1 (centres undefined) |  | -35.7% | -24.9% (inactive) | 
COc1ccccc1CNC(=O)c1oc2ccc(S(=O)(=O)N3CCOCC3)cc2c1C | 29.1 µM (active) | -8.7% |  | 
CCC(C)c1ccccc1NC(=O)c1[nH]c(C)c(C(C)=O)c1C (centres undefined) |  | -4.58% | -24.3% (inactive) | 
Cc1cc(=O)n2nc(N3CCCC(C(=O)NCc4ccccc4)C3)sc2n1 (centres undefined) |  | -4.61% | 14.6% (inactive) | 
COc1ccc(CN2CCN(Cc3cc4ccccc4o3)CC2CCO)c(F)c1 (centres undefined) |  | 5.21% | 24.4% (inactive) | 
Cc1ccccc1NS(=O)(=O)c1ccc(C)c(C(=O)N2CCOCC2)c1 |  | 1.29% | 10.2% (inactive) | 
CC(C(=O)NCCc1ccc(Cl)cc1)n1c(=O)c2cccn2c2cccnc21 (centres undefined) | 0.517 µM (active) | -6.73% |  | 
CC(=O)Nc1ccc(S(=O)(=O)N2CCCN(S(=O)(=O)c3ccc(C)cc3)CC2)cc1 |  | -14.2% |  | inactive
O=C(NNC(=O)c1cnccc1C(F)(F)F)c1ccccc1 |  | 8.28% | 12.6% (inactive) | 
O=C(c1cccnc1Cl)N(Cc1ccccc1)Cc1ccccc1 |  | 4.31% | 7.46% (inactive) | 
COc1ccc(OC[C@@H](O)CNC(=O)c2cccc3c2C(=O)c2ccc(Cl)cc2S3(=O)=O)cc1 |  | 6.27% | 6.63% (inactive) | 
O=C(NCC1CCCN1S(=O)(=O)c1ccccc1)C(=O)NC1CC1 (centres undefined) |  |  | 18.1% (inactive) | 
CCC1C(=O)N=C(SCC(=O)Nc2ccc(S(N)(=O)=O)cc2)NC1=O (centres undefined) | 6.51 µM (active) | -37.4% |  | 
O=C(CC(=O)N/N=C/c1ccccc1)NCc1ccccc1 |  | 2.89% | 10.4% (inactive) | 
CN1CCc2c(sc(NC(=O)c3ccc(C(=O)c4ccccc4)cc3)c2C(N)=O)C1 |  | 0.647% |  | inactive
COc1ccc(/C=N/NC2=NCCCCC2)cc1 |  |  |  | inactive
CCN(CC#CCC(O)(c1ccccc1)c1ccccc1)C(C)C |  | 1.67% |  | inactive
COc1ccc(/C=N/NC(=O)c2nc(-c3ccccc3)cc(-c3ccccc3)n2)cc1 |  | -21.2% |  | inactive
CCOC(=O)NC(O)C(=O)c1ccc(F)cc1 (centres undefined) |  |  | 1.22% (inactive) | 
COc1ccc(-n2c(C)ccc2-c2ccccc2)cn1 | 14.6 µM (active) | 3.52% |  | 
Cn1c(C(=O)NCc2ccccc2)cc2oc3ccccc3c21 |  | 12.4% |  | inactive
CCN(CC)c1ccc(/C=N/NC(=O)C(O)(c2ccccc2)c2ccccc2)o1 | 20.6 µM (active) | -15.7% |  | 
CCC/C(C)=N/NC(=O)c1ccccc1O |  | 9.25% | -0.436% (inactive) | 
COc1ccccc1COC(=O)c1ccc(S(=O)(=O)N2CCOCC2)cc1 |  | -3.67% |  | inactive
